Bioassay records as filed in PubChem BioAssay.
Beta2AR agonist: agonists of human beta-2 adrenergic receptor inducing internalization. Am2.2-beta2AR cells, FAP receptor internalization, flow cytometry. response, % (concentration not given with the values). hit rate 0.43% among 340,000. AID 504454;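 active means response above a set limit, near 3 SD of response in nonfluorescent compounds, cut at about 42% in these data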
Target sequence (P07550 whole entry, looked up): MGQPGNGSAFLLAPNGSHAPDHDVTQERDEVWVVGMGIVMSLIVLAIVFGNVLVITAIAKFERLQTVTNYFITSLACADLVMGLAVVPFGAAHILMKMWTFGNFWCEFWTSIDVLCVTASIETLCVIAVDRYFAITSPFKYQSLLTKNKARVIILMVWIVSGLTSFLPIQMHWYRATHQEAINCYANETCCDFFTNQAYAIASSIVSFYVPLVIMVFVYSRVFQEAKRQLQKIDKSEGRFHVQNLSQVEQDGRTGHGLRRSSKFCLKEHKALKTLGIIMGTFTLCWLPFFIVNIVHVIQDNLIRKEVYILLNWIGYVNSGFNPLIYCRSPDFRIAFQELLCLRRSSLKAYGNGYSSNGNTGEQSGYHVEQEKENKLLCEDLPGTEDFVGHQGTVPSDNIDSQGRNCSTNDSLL
Peg3 prom inh: Peg3 promoter activity inhibition. HeLa PEG-Prom luciferase reporter, luminescence, overnight. hit rate 1.7% among 360,000. inhibition, % at 20 µM. AID 588405;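 active means inhibition of at least 50% at 20 µM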
KKLEB tox: CF airway cell cytotoxicity counter-screen; activity change (cytotoxicity), % at 5 µM; hit rate 0.36% among 360,000; KKLEB CF airway cells viability, ATPlite luminescence, overnight; stronger effect = lower value; cells stimulated with P. aeruginosa culture filtrate;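 active means corrected activity change at or below -50% at 5 µM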
CF NFkB block: cystic fibrosis NF-kB activation inhibition; KKLEB NF-kB-GFP reporter, PAF-induced, GFP fluorescence overnight; inhibition, % at 5 µM; hit rate 0.86% among 360,000; AID 588850;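 active means at least 50% inhibition at 5 µM, scaled per plate between neutral and stimulator controls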;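 further: PAF is a Pseudomonas aeruginosa culture filtrate used as stimulus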
MITF TRPM1 inh: inhibitors of MITF-driven TRPM1 promoter in melanoma cells; SK-MEL-5 TRPM1 promoter luciferase, 24 h; inhibition, % at 12.5 µM; hit rate 0.83% among 330,000;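 active means mean inhibition across replicates of 60% or more, whatever share of single replicates reaches that level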
HIF-2a inh: HIF-2a inhibition. 786-0 RCC cells HIF-2a reporter, luciferase luminescence, overnight. hit rate 0.72% among 360,000. AID 624352. inhibition, % at 18.8 µM;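 active means inhibition of the luminescence signal of 40% or more relative to plate controls, in a single-dose primary screen at 18.75 µM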
Mdm2-MdmX confirm: confirmation of inhibitors of human Mdm2/MdmX interaction, set 2 | shares compounds with HIF-2a inh | SaOS-2 split-luciferase Mdm2/MdmX complementation, luminescence | inhibition, % at 8 µM | hit rate 99% among 740 | AID 504601;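 active means mean inhibition of the luminescence signal across two replicates at or above 26 percent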
HIF-2a inh conf: confirmation of HIF-2a inhibitors | shares compounds with HIF-2a inh | inhibition, % at 18.8 µM | hit rate 56% among 1,800 | 786-0 RCC cells, HIF-2a luciferase reporter luminescence, overnight;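 active means mean inhibition across four replicates of at least 40 percent at the single tested concentration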
HIF-1a counter: inhibits HIF-1a reporter, a counter-screen for HIF-2a inhibitors | shares compounds with HIF-2a inh | MiaPaCa-2 HIF-1a luciferase reporter, desferoxamine, overnight | inhibition, % at 18.8 µM | hit rate 72% among 1,800;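 active means mean inhibition of the reporter signal across four replicates at the single tested dose of 50% or more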
Hits are given with their value; 0 = inactive; ? = inconclusive; - = no result given. In the library only some 2.8% were active in any assay of this set; here they are far more common.

SMILES	Beta2AR agonist	Peg3 prom inh	KKLEB tox	CF NFkB block	MITF TRPM1 inh	HIF-2a inh	HIF-2a inh conf	HIF-1a counter	others
O=C(C[C@@H]1C[C@H]2c3cc(NC(=O)C4CCC4)ccc3O[C@H]2[C@@H](CO)O1)NCc1ccc(-c2ccccc2)cc1	-	0	0	0	-	0	-	-
CC(NC(=O)CN(c1cccc(C(F)(F)F)c1)S(=O)(=O)c1ccc(Cl)c([N+](=O)[O-])c1)c1ccccc1 (stereo not drawn)	0	104	0	0	79	78	0	103
CCN(CC)C(=O)Cn1cc(C(=O)C(=O)N2CCN(Cc3ccccc3)CC2)c2ccccc21	0	0	0	0	0	0	-	-
CC(C)N(c1ccccc1)c1ccc(NC(=O)CCl)cc1	0	90.9	-85.6	82.5	0	82.1	62.0	99.8	Mdm2-MdmX confirm=102.2
COc1cc(OC)c(OC)cc1/C=C/C(=O)c1ccc(NS(=O)(=O)c2ccc(C)cc2)cc1	0	0	0	0	0	59	0	50
CN(C)c1ccc(C(=S)NCc2ccco2)cc1	0	0	0	0	0	52	0	0
COc1ccc(C(=O)CC(Sc2ccccc2N)c2ccc(OC)cc2)cc1 (stereo not drawn)	-	0	0	0	-	0	-	-
O=C(NCc1ccccc1)C(c1ccc(C(F)(F)F)cc1)n1c(=O)c(-c2ccco2)nc2ccccc21 (stereo not drawn)	-	-	-	-	-	0	-	-
C=C1[C@@H](O)[C@H](CC(C)C)N(Cc2ccccc2Br)S1(=O)=O	0	97	-96	89	0	72	42	101
Cc1ccccc1N(Cc1cc(=O)[nH]c2ccccc12)C(=O)CCl	0	58	0	0	0	0	-	-	Mdm2-MdmX confirm=102
COc1ccc2nc3n(c(=O)c2c1)-c1ncccc1C(=O)NC3CC(C)C (stereo not drawn)	-	0	0	0	-	0	-	-
CCS(=O)(=O)N1Cc2cc(C(=O)N(C)C)nc(-c3cccc(-c4ccc(F)cc4)c3)c2[C@@H]1CCO	-	-	-	-	-	0	-	-
C=C1CC2(CC(c3ccccc3)OC(c3ccccc3)C2)OC1=O (stereo not drawn)	0	96	-66	78	107	87	91	106
Cc1cc(C(=O)N2CCC2(C)C(=O)NS(=O)(=O)c2cccc(Cl)c2)nn1C (stereo not drawn)	-	0	0	0	-	0	-	-
Nc1ccc(-c2nnn(CC(=O)N3CCCCC3)n2)cc1	0	0	0	0	0	49	48	0
O=C(COc1cc(O)c2c(=O)cc(-c3ccccc3)oc2c1)c1ccccc1	0	0	0	0	0	0	-	-
NC(c1ccccc1)c1cccs1 (stereo not drawn)	-	0	0	0	-	0	-	-
CC1CCC(C(O)(C(=O)O)C2CCCCC2)CC1C (stereo not drawn)	0	0	0	0	0	0	-	-
Cc1cccc(NC(=O)COC(=O)CN2C(=O)c3ccccc3C2=O)c1	-	0	0	0	-	0	-	-
Cc1ccc(Sc2c(O)c3ccccc3n(C)c2=O)cc1	0	0	0	0	0	0	-	-
CCOC(=O)/C(=C\c1cccnc1)C(=O)c1cc(C(C)=O)c(Nc2ccccc2)s1	104	119	0	95	98	96	-	-	Mdm2-MdmX confirm=103
Oc1ccc(Br)c(CN2CCN(c3ncc(Cc4ccccc4)cn3)CC2)c1	-	-	-	-	-	0	-	-
CCCS(=O)(=O)NC(=O)C1(C)CCCN(C(=O)c2ccccc2)C1 (stereo not drawn)	-	0	0	0	-	0	-	-
CCOC(=O)C(CC)(CC)C(=O)/C=C/c1ccc(Br)cc1	0	74.7	0	0	0	58.2	0	106.0
CCCCn1c(N)c(N(CCC(C)C)C(=O)c2c(CC)noc2C)c(=O)[nH]c1=O	-	0	0	0	-	0	-	-
SMILES	Beta2AR agonist	Peg3 prom inh	KKLEB tox	CF NFkB block	MITF TRPM1 inh	HIF-2a inh	HIF-2a inh conf	HIF-1a counter	others
Cc1coc2cc3oc(=O)c(CC(=O)N[C@@H](CC(C)C)C(=O)O)c(C)c3cc12	0	0	0	0	0	46.3	0	0
COc1ccc(NS(=O)(=O)c2cccc(C(=O)N3CCN(C/C=C/c4ccccc4)CC3)c2)cc1	-	0	0	0	-	0	-	-
O=C(CCl)Nc1ccc(-c2ccccc2)cc1	0	104.4	0	0	65.1	0	-	-	Mdm2-MdmX confirm=102.2
Cc1cccc(CS(=O)(=O)c2ncc(Cl)c(C(=O)NCc3ccc4c(c3)OCO4)n2)c1	0	103.5	0	88.8	?	62.3	49.0	0
COc1ccc(C(=O)CSc2nc3ccccc3n2CC(=O)c2ccccc2)cc1	0	0	0	0	0	0	-	-
COc1ccc(-n2c(C)cc(C3=NNC(=NC4CC4)SC3)c2C)cc1	0	0	0	0	0	0	-	-
CCCC[C@@H](CN[C@H](C)CNC)NCC1CCC(C(C)(C)C)CC1 (stereo partly drawn)	-	-	-	-	-	-	-	-	Mdm2-MdmX confirm=103.2
CCN(CC(=O)Nc1cccc(Br)c1)Cc1nc2ccccc2c(=O)[nH]1	0	0	0	0	0	42	0	0
CCOc1ccc(OCc2cccc(C(=O)N3CCCC3)c2)cc1	0	0	0	0	0	0	-	-
CC(=O)Nc1ccc(C2=NOC(C)(C)C(=O)N2Cc2cccc(C#N)c2)cc1	-	0	0	0	-	0	-	-
COc1cc(CNc2ccc(O)cc2)cc(Br)c1OCc1ccccc1	0	0	0	0	0	0	-	-
CN(c1ccccc1)S(=O)(=O)c1ccc(NC(=O)c2ccccc2)cc1	0	0	0	0	0	0	-	-
CCOC(=O)NC(=O)COC(=O)CCCSc1nc2ccccc2s1	0	0	0	0	0	59.3	75.7	0
NC1=NC[C@H](CC2CCCCC2)N1CCc1cc(C(F)(F)F)cc(C(F)(F)F)c1	0	101	0	0	0	98	0	106	Mdm2-MdmX confirm=100
COC(=O)c1ccc(Sc2nnnn2-c2ccccc2)c([N+](=O)[O-])c1	0	0	0	0	0	40.3	0	0
CCOC(=O)c1c(NC(=O)/C=C\C(=O)O)sc(C)c1-c1ccccc1	0	0	0	0	0	0	-	-
O=c1cc(-c2c(F)c(F)c(F)c(F)c2F)oc2ccccc12	0	84	0	0	0	62	0	80
COc1cc(Cl)ccc1OC1(C)CCN(Cc2cccn2-c2nccs2)C1 (stereo not drawn)	-	0	0	0	-	0	-	-
CCc1cccc(CC)c1NC(=O)/C(C#N)=C/c1ccccc1C(F)(F)F	0	107	-56	69	89	92	97	102
COc1cccc(F)c1C(C[N+](=O)[O-])c1c(N)n(C)c(=O)n(C)c1=O (stereo not drawn)	0	104	0	0	67	88	79	106
CC(C)(C)NCC(=Cc1ccccc1)C(=O)c1ccccc1	0	100.7	0	0	97.5	79.5	99.0	106.9
CC(C)(C)c1ccc(-c2noc(CCC(=O)NCC3CCCO3)n2)cc1 (stereo not drawn)	0	0	0	0	84	80	95	0
